# Screens as filed in PubChem.
# An excerpt weighted towards active compounds, which were near 12% of everything screened.
# SARS PLP yeast: SARS-CoV PLP inhibition in yeast. S. cerevisiae expressing SARS-CoV PLpro, growth rescue. Potency, µM (titrated, usually from 32.9 µM), for the others: at the top dose activity, positive = growth rescue, most hits filed as activators. hit rate 0.19% among 330,000. AID 485353; also: potency is read from the fitted curve at half-maximal effect; 0% is about no effect; nearly all actives have a fitted effect of over 55% in size
# NS1 inh: influenza NS1 inhibition | hit rate 0.4% among 270,000 | Potency, µM (titrated, usually from 46.1 µM), for the others: top-dose activity, positive = more growth; also: potency is read from the fitted curve at half-maximal effect; actives are rising curves; nearly all actives have a fitted effect of over 50% in size
#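 Compounds were scored for reversing the slow growth caused by influenza A NS1 in S. cerevisiae, measured by optical density at 600 nm. Assay medium contained 2% galactose at pH 6.0; NS1-free yeast of the same strain were the positive control.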
# Shiga inhibitor: Shiga toxin inhibition | Vero cells, Shiga toxin protein synthesis inhibition reporter | inhibition, % at 38.7 µM | hit rate 9.2% among 290,000; in the data active = inhibition mostly above about 28%, no sharp cut-off; inactive = mostly below about 43%; also: 0% is about no effect
# Cycloheximide cs: affects cycloheximide protein synthesis inhibition readout, counter-screen. cell reporter, cycloheximide protein synthesis inhibition counterscreen. max response, %. hit rate 12% among 300,000. AID 2314; in the data active = max response mostly above about 13%, no sharp cut-off; inactive = mostly below about 14%; also: read at 38.3 µM for the half of the compounds with a filed dose; 0% is about no effect
# * hit, by the source's call; i = inactive; ? = inconclusive; / = no result given; + = active, no number. Unless noted, calls follow the shape of the full dose curve.
SMILES,SARS PLP yeast,NS1 inh,Shiga inhibitor,Cycloheximide cs
CCc1ccc(-c2nc(CS(=O)CC(=O)NCCN3CCCCCC3)c(C)o2)cc1 (stereo not drawn),0%,11%,22,27*
c1ccc(-c2csc(-n3cccn3)n2)cc1,-2%,/,46,51*
COC(=O)C1CN(C(=O)COc2cccc(C)c2C)c2ccccc2O1 (stereo not drawn),-3%,-9%,44,26*
O=C(CNC(=O)c1sc2ccccc2c1Cl)NCc1cccnc1,0%,21%,17,6
CCn1nc(NC(=O)C2CCCO2)c2cc3cccc(C)c3nc21 (stereo not drawn),1%,-6%,-21,-1
Cc1ccc(C(=O)NCC(=O)NC23CC4CC(CC(C4)C2)C3)cc1,1%,4%,69*,37*
CC(C)c1ccc(NC2CCCN(C(=O)c3cccs3)C2)cc1 (stereo not drawn),-5%,-5%,23*,32*
CCS(=O)(=O)c1ccc2oc(Nc3ccccc3Br)nc2c1,-2%,-1%,79*,35*
CSc1nc2ccccc2cc1/C=C(\C#N)c1ccc(Cl)c(Cl)c1,-1%,1%,-8,-2
CC(=O)c1ccc(NC(=O)CNCC(c2ccccc2)N(C)C)cc1 (stereo not drawn),0%,/,-10,2
O=[N+]([O-])c1ccc(Nc2ccccc2)nc1,6%,-14%,-2,2
Cc1cccc(C=Nc2ccc3c(c2)oc2ccccc23)c1O,-16%,8%,98*,62*
Cc1ccnc(NC(=O)Nc2cccc(F)c2)c1,-2%,-10%,73*,41*
O=C(COC(=O)c1ccc(Cl)nc1)Nc1ccc(S(=O)(=O)N2CCCC2)cc1,-35%,-8%,-19,0
Cc1ccc(-c2cn(-c3ccccc3F)c(=S)[nH]2)cc1,1%,0%,68*,42*
O=C(O)c1ccc(/C=N/Nc2nc3ccccc3[nH]2)cc1,1%,6%,24,16*
Cc1ccc(CSCCNC(=O)c2ccc(Cl)c(S(=O)(=O)N3CCOCC3)c2)cc1,-8%,10%,-7,-2
CCS(=O)(=O)N1CCN=C1SCc1cccnc1,2%,/,-15,-2
CCOC(=O)c1sc(Nc2nc3c(OC)cccc3s2)cc1C,-128%,-6%,108*,53*
O=C(COC(=O)c1ccc(Cl)c(S(=O)(=O)N2CCCCCC2)c1)Nc1ccccc1,-15%,34%,56*,35*
O=C(NCCN1CCN(C(=O)c2cccc(OC(F)F)c2)CC1)c1cccc(OC(F)F)c1,4%,/,/,/
CCC(CC)c1nnc(NC(=O)c2ccc3ccccc3n2)s1,1%,3%,105*,38*
CCN(CC(=O)NC1CCS(=O)(=O)C1)S(=O)(=O)c1cccc(C(C)=O)c1 (stereo not drawn),-5%,/,4,-2
O=C(CCc1nnc(-c2ccc3c(c2)OCO3)o1)NCCc1ccccc1F,-2%,-1%,12,15
CCc1nc(SCc2ccc(Cl)cc2)n[nH]1,-1%,-5%,41*,33*
SMILES,SARS PLP yeast,NS1 inh,Shiga inhibitor,Cycloheximide cs
COc1cc(C(=O)NCCCc2ccccc2)cc(OC)c1OC,3%,-5%,/,0
O=C(CS(=O)(=O)c1ccccc1)c1cc2cc(F)ccc2oc1=O,-5%,14%,45*,50*
CCOC(=O)c1c(C)nc2c3ccccc3ccn12,-16%,-46%,37*,32*
Fc1cccc(NCCc2c[nH]c3ccccc23)n1,-3%,-7%,40,37*
Brc1ccc(N/N=C(/N=Nc2nn[nH]n2)c2ccccc2)cc1,?,7%,53,19*
CCN(CC)S(=O)(=O)c1cccc(C(=O)N[C@H](C(=O)Nc2nc3ccc(F)cc3s2)C(C)C)c1,11%,1%,104*,40*
C[C@@H](NC(=O)c1nc[nH]c1C(=O)N(C)Cc1ccccc1)c1ccccc1,-2%,/,/,/
O=C(Cn1cc(C(=O)C2CCCCC2)c2ccccc21)NCC1CCCO1 (stereo not drawn),-2%,2%,-11,1
COc1ccc(/C=C/c2nc3cc(-c4ccccc4)ccc3o2)cc1O,-33%,6%,100*,97*
CC1CCC2(CC1)NC(=O)N(CC(=O)N1CCOCC1)C2=O (stereo not drawn),-1%,/,/,/
Cc1cccc2cc(-c3nc4ccc(C(=O)O)cc4[nH]3)c(=O)oc12,0%,6%,37*,25*
CC(C)c1nnc(NC(=O)Cc2ccccc2[N+](=O)[O-])s1,-2%,14%,+,12*
CCOC(=O)c1[nH]c(C)c(C(=O)Nc2ccc(C)c(F)c2)c1C,2%,-4%,1,0
CCC(CCC(=O)Nc1cccc([N+](=O)[O-])c1)C(=O)O (stereo not drawn),1%,5%,-14,-2
C/C(=N/OCc1ccc(Br)cc1)c1ccccn1,19%,/,60*,26*
CN(C(=O)Nc1ccccc1)C1CCCc2ccccc21 (stereo not drawn),-1%,-4%,71*,19*
C#CCN(Cc1ccco1)C(=O)c1cc(COc2ccc(F)cc2Cl)on1,1%,0%,47*,15
O=C(N=C1SC2CS(=O)(=O)CC2N1c1ccccc1Cl)C1CCCO1 (stereo not drawn),-3%,-4%,-4,-2
Oc1oc(-c2cccc3ccccc23)nc1/C=N/c1nccs1,14%,14%,19,2
O=C(O)[C@@H]1Cc2c([nH]c3ccccc23)[C@@H](CCCCO)N1,/,0%,/,/
Cc1ccsc1C(=O)Nc1nccs1,-8%,-1%,60*,16*
O=C(CCC(=O)Nc1ccc(Br)cc1)N/N=C/c1ccccc1O,2%,3%,12,21*
Cc1ccc(C(=O)NCCSCc2ccc(Cl)cc2Cl)cc1[N+](=O)[O-],-44%,-67%,12,-1
COc1cccc(OC)c1C(=O)Nc1ccc2c(c1)OCCO2,8%,-12%,25,-3
CC1CCCCC1NC(=O)COC(=O)C12CC3CC(CC(Cl)(C3)C1)C2 (stereo not drawn),2%,/,-3,-3
SMILES,SARS PLP yeast,NS1 inh,Shiga inhibitor,Cycloheximide cs
Cc1cc(-c2nnc3n2N=C(c2ccc(F)cc2)CS3)n[nH]1,2%,1%,-1,1
O=C(Nc1ccc2oc(-c3ccccc3F)nc2c1)c1cncc(Br)c1,0%,-4%,42*,25*
CN1CCC2(CC1)N=C(c1ccc(F)cc1)C(=S)N2C(=O)c1ccc(C(C)(C)C)cc1,2%,-10%,-2,-1
O=[N+]([O-])c1ccc2nc(C(O)C(O)c3nc4ccc([N+](=O)[O-])cc4[nH]3)[nH]c2c1 (stereo not drawn),3%,8%,/,22*
O=C(CCc1nc(-c2ccccc2)no1)NCCc1ccccc1,-2%,-46%,-12,12
N#CC1C(C#N)N2CCCN2C1c1ccc(Cl)cc1 (stereo not drawn),-17%,2%,-2,-6
COc1ccc(COC(=O)c2ccc(S(=O)(=O)N3CCCCC3)cc2)cc1OC,4%,/,/,/
Cc1ccccc1OCc1nc(C#N)c(N2CCCC2)o1,-4%,-9%,37,4
COc1ccc(N=Cc2c[nH][nH]c2=O)cc1,-10%,-91%,-8,-1
Cc1ccc(CONC(=O)c2ccc(OC(F)F)cc2)cc1,-6%,/,69*,24*
C=CCn1c(SCc2cc(=O)n3ccsc3n2)nc2ccccc2c1=O,-1%,/,-17,0
CCc1cc(C(=O)NC(C)C2CCCO2)cs1 (stereo not drawn),?,4%,62*,40*
Nn1c(COc2ccccc2)nc2ccccc2c1=O,5%,-8%,57*,48*
COc1ccccc1CNC(=O)c1ccccc1NC(=O)C1=C(C)OCCS1,0%,-11%,12,7
